Pf growth 48h = Primary qHTS for delayed death inhibitors of the malarial parasite plastid, 48 hour incubation; Potency, µM (top dose mostly 28.7 µM), actives largely listed as inhibitors; AID 504832, 2011; P. falciparum luciferase growth in erythrocytes, 48 h; hit rate 5.9% among 310,000; active = well fitted inhibition curve with a large enough effect; inconclusive = small, poorly fitted or top-dose-only effect, or another doubt; inactive = no such curve, though single readings can be large or run the other way
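Here the parasites carry a stable luciferase gene and grow inside erythrocytes in Albumax-based RPMI medium with compound for one erythrocytic cycle. Activity is scored as loss of luminescent signal.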
SARS PLP yeast = qHTS of Yeast-based Assay for SARS-CoV PLP; S. cerevisiae expressing SARS-CoV PLpro, growth rescue; Potency, µM (doses to about 32.9 µM), actives largely listed as activators; hit rate 0.19% among 330,000; AID 485353, 2010; note: nearly all actives have a fitted effect of over 55% in size
Pf growth 96h = Primary qHTS for delayed death inhibitors of the malarial parasite plastid, 96 hour incubation. AID 504834, 2011. Potency, µM (highest dose often 28.7 µM), hits mostly inhibitors. P. falciparum luciferase reporter growth, 96 h. hit rate 6.9% among 320,000; active = well fitted inhibition curve with a large enough effect; inconclusive = small, poorly fitted or top-dose-only effect, or another doubt; inactive = no such curve, though single readings can be large or run the other way
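P. falciparum expressing integrated firefly luciferase, in erythrocytes at 2% hematocrit, 0.05% parasitemia, incubated with compounds 96 h at 37 C, 5% CO2. Growth inhibition read as loss of luminescence; two-generation exposure targets delayed-death apicoplast inhibitors.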
Shiga inhibitor = A qHTS for Small Molecule Inhibitors of Shiga Toxin | Vero cells, Shiga toxin protein synthesis inhibition reporter | inhibition, % at 38.7 µM | hit rate 9.2% among 290,000; in the data active = inhibition mostly above about 28%, no sharp cut-off; inactive = mostly below about 43%
NS1 function inh = qHTS Assay for Inhibitors of Influenza NS1 Protein Function; Potency, µM (doses to about 46.1 µM); hit rate 0.4% among 270,000; note: actives are rising curves; nearly all actives have a fitted effect of over 50% in size
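A cell-based growth assay was used: compounds that relieve NS1-induced slow growth of budding yeast raise OD600. Assay medium was yeast nitrogen base with ammonium sulphate and -URA supplement, pH 6.0, with 2% galactose.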
CHX counter = Cycloheximide Counterscreen for Small Molecule Inhibitors of Shiga Toxin. max response, %. hit rate 12% among 300,000. cell reporter, cycloheximide protein synthesis inhibition counterscreen; in the data active = max response mostly above about 13%, no sharp cut-off; inactive = mostly below about 14%; note: read at 38.3 µM for the half of the compounds with a filed dose
Numbers stand for hits; i = inactive; ? = inconclusive; nt = no result shown. Most compounds without a hit are left out; they make up all but 21% or so of the library. Unless noted, calls come from the whole dose curve.

SMILES | Pf growth 48h | SARS PLP yeast | Pf growth 96h | Shiga inhibitor | NS1 function inh | CHX counter
CCOc1ccc(-c2nn[nH]n2)cc1OCC | i | i | ? | i | i | i
COc1ccc(CN2C3CCC2CC(NC(=O)c2cc(OC)c(OC)c(OC)c2)C3)cc1 (configuration not stated) | ? | i | ? | nt | i | i
COc1ccc(-n2cnnc2SCC(=O)Nc2ccccc2F)cc1 | i | i | i | i | i | i
COc1ccc(S(=O)(=O)N2CCc3ccccc32)cc1C(=O)OCc1nnc(-c2ccccc2)o1 | nt | i | nt | i | ? | i
Nc1[nH]c(N=NC(=O)c2ccccc2O)c2ccccc12 | i | i | i | 81 | i | 58
COc1ccc(NC(=S)N2CCNC(=O)C2CC(=O)Nc2ccc(C)cc2)cc1 (configuration not stated) | i | ? | ? | i | i | i
CC(C)COc1cccc(-c2cc(C(=O)Nc3ccon3)c3ccccc3n2)c1 | 2.08µM | i | i | i | i | i
Cc1cc(NC(=O)c2cc(-c3ccccc3C)nc3ccccc23)no1 | ? | i | ? | i | i | i
COc1cccc(COCCN2CCN(S(=O)(=O)c3ccccc3)CCC2=O)c1 | nt | nt | nt | i | nt | i
Cc1ccc(Nc2cc(C)nc3ccc(C)cc23)cc1 | i | i | 0.0415µM | i | i | i
O=C(Nc1cc(S(=O)(=O)N2CCCCC2)ccc1N1CCCCC1)C1CC1 | 10µM | i | ? | i | i | i
CCOc1ccc(-c2nc(N)ncc2Oc2ccc(OC)cc2)c(O)c1 | 12µM | i | ? | i | i | i
COc1ccc(C(C)=O)cc1CSc1nnc(Nc2c(C)cccc2C)s1 | ? | i | 9.3µM | i | i | i
CC1CN(C(=S)NC2CCCC2)CC(C)O1 (configuration not stated) | i | i | i | i | i | i
COc1ccc(S(=O)(=O)N2CCN(C(=S)NC3CCCCC3)CC2)cc1 | 0.93µM | i | i | i | i | i
CC(C)c1cc(C(F)(F)F)n2nc(C(=O)Nc3ccc(-n4cnnn4)cc3)cc2n1 | i | i | i | i | ? | i
COc1ccc2[nH]cc(S(=O)(=O)c3ccc(C)cc3)c2c1 | i | i | i | i | nt | i
COc1ccc(CNC(=O)c2ccc(CS(=O)(=O)c3ccc(C)cc3)o2)cc1 | i | i | i | i | i | i
CCc1ccccc1NC(=O)COc1ccc(C(=S)N2CCCC2)cc1 | ? | i | i | i | nt | i
COc1ccc2c(c1)-c1c(sn(-c3ccc(OC)c(OC)c3)c1=S)C(C)(C)N2 | ? | i | 10µM | i | i | i
C[N+]12CCCCC1C(COC(=O)c1ccc3c(c1)OCO3)CCC2 (configuration not stated) | 9.3µM | i | nt | i | i | i
CCC(=O)N1CCc2cc(-c3csc(NC(=O)c4ccco4)n3)ccc21 | ? | i | i | i | i | 27.8
O=C(Nc1ccc2nc(-c3cccs3)[nH]c2c1)c1ccco1 | i | i | nt | 59.7 | i | 27.5
O=S(=O)(c1ccccc1)N1CCN(c2ccnc3cc(Cl)ccc23)CC1 | ? | i | i | i | i | i
COc1ccccc1/C=C1/C(=O)N(c2ccc([N+](=O)[O-])cc2)N=C1C | ? | i | i | i | i | i
SMILES | Pf growth 48h | SARS PLP yeast | Pf growth 96h | Shiga inhibitor | NS1 function inh | CHX counter
CCOc1cc(N2CCOCC2)c(OCC)cc1NC(=O)CN1CCCC(C)C1 (configuration not stated) | ? | i | ? | i | i | 15
CC(C)CNC(=S)NC(=O)c1ccc(F)cc1 | i | ? | i | 118 | i | 62
CCOC(=O)c1sc(NC(=O)CSc2nccn2C)nc1C | i | i | i | 112.1 | i | 35.4
Cc1ccc(-c2c(C(=O)N/N=C/C3CCCCC3)nnn2-c2nonc2N)cc1 | ? | i | ? | i | i | i
Cc1ccc(-c2csc(-c3ccncc3)n2)cc1 | ? | i | i | 95.8 | i | 25.9
Clc1ccccc1OCc1nnc(-c2ccccc2)o1 | i | i | i | 67 | i | 46
CCN1CCc2c(OCc3ccccc3)cccc2C1=O | i | i | i | i | nt | i
O=C1CN(c2nc(-c3cccs3)nc3sc4c(c23)CCCC4)CCN1 | i | i | ? | 58 | i | 35
COc1cc(NC(=O)c2ccccc2)ccc1NC(=O)Cc1ccccc1 | i | i | i | i | i | i
CC1CCC(NC(=O)C(C)N2C(=O)C3CCCCC3C2=O)CC1 (configuration not stated) | i | i | i | nt | nt | nt
CN(C(=O)CSc1ncnc2sccc12)c1c(N)n(Cc2ccccc2)c(=O)[nH]c1=O | i | i | i | i | i | i
COc1ccc(SCC(Cc2ccccc2)N2CCN(C)CCC2=O)cc1 (configuration not stated) | nt | nt | nt | i | nt | i
COc1ccc(-c2nc(CS(=O)CC(=O)NC3CCC(C)CC3)c(C)o2)cc1OC (configuration not stated) | i | i | i | 60 | i | 33
CN(C)/C=C1\C(=O)N(c2ccc([N+](=O)[O-])cc2)N=C1c1ccccc1 | i | i | i | 93 | i | 32
CC1CCCN(C(=O)C2CC(=O)N(c3ccc(Cl)cc3)C2)C1 (configuration not stated) | i | i | ? | i | i | i
c1ccc2c(c1)-c1cccc3c1c-2cc1ccccc13 | i | i | i | nt | nt | nt
CC(C)(CN1CCN(Cc2ccccc2)CC1)NS(=O)(=O)c1ccccc1 | i | i | i | i | i | i
Cc1[nH][nH]c(=O)c1C(c1ccccc1[N+](=O)[O-])C(C#N)C#N (configuration not stated) | i | i | 13µM | i | nt | i
O=C(Nc1ccccc1-c1nc2ccccc2o1)c1ccc2c(c1)OCCO2 | nt | nt | nt | nt | i | nt
COc1ccc(Cl)cc1NC(=S)N1CCCC1 | i | i | ? | i | i | i
CC(=O)Oc1c(C)c(OC(C)=O)c2c(c1C(C)=O)OC1CC(=O)C(C(C)=O)=C(O)C21C (configuration not stated) | 8.3µM | i | 12µM | i | i | i
Cc1c(O)c2ccccc2oc1=O | i | i | i | i | i | i
CCOC(=O)C1CCN(C(=O)C2CCN(S(=O)(=O)c3cc(Cl)ccc3Cl)CC2)CC1 | ? | i | i | i | i | i
Cc1nn(-c2ccc(C(=O)O)cc2)c(C)c1Oc1ccccc1O | nt | i | i | i | i | i
CCc1ccccc1OCC(=O)Nc1nc(-c2cccnc2)cs1 | 4.15µM | ? | 4.15µM | i | nt | i
COc1ccc(OC)c(-n2nnnc2SCC(=O)NCCc2ccccc2)c1 | i | i | 9.3µM | i | i | i
O=C(COC(=O)Cc1ccccc1F)Nc1cc(S(=O)(=O)N2CCOCC2)ccc1N1CCCC1 | i | i | i | i | i | i
O=C(CCN1C(=O)c2cccc3cccc(c23)C1=O)Nc1ccon1 | i | i | i | i | i | i
